Data on 15 compounds can be found in PubChem BioAssay AID1745853 (National Center for Advancing Translational Sciences (NCATS), 2022).

Several values for one entry are separate records, joined by “and”; a condition that tells them apart may be missing. Identical values can stand only once. Among all 25,000 compounds or so, about 970 (3.9%) were called active. Not shown: some 8% with an inconclusive outcome. How the calls were made is not given here. Many of the other results were omitted from the sample, so actives are more common in it than they were.

What all share (experiment): Primary Screen for Target Class Profiling of Small Molecule Inhibitors of Methyltransferases
The target of assay [1] is Catechol O-methyltransferase (Homo sapiens) (UniProt P21964). The following applies: purified enzyme, MTase-Glo SAH luminescence; activity change, negative = inhibition: at 40 µM, stronger effect = lower value; outcome: 40 uM. The source says:
(§1) PI: Matthew D. Hall Ph.D. and Quinlin M. Hanson Ph.D.
(§2) National Center for Advancing Translational Sciences (NCATS)
(§3) National Institute of Health (NIH), Rockville, MD
(§4) Target class profiling (TCP) is a chemical biology approach amenable to investigating understudied biological targets. TCP is achieved by developing a generalizable assay platform and applying it to screen a curated set of compound libraries against representative members of a target class. Small molecule methyltransferases (SMMTase) are a subclass of methyltransferase that act on metabolites to modulate signaling pathways, metabolize xenobiotics, or balance the available methyl pool. We screened four curated libraries totaling 27,574 unique compounds against the SMMTases nicotinamide N-methyltransferase (NNMT), phenylethanolamine N-methyltransferase (PNMT), histamine N-methyltransferase (HNMT), glycine N-methyltransferase (GNMT), catechol O-methyltransferase (COMT), and guanidinoacetate N-methyltransferase (GAMT). The data generated by this TCP can be leveraged for informed tool molecule development. For example, in the associated publication we identified a chemotype of HNMT-selective inhibitors. Additionally, we identified a putative SMMTase-selective inhibitor with potential as a tool molecule for studying broader methyltransferase biology.
(§5) High-through put screening assays were developed at the National Center for Advancing Translational Science (NCATS) for the enzymes NNMT, PNMT, HNMT, GNMT, COMT, and GAMT. Enzymatic activity was measured as a function of SAM cofactor conversion using the MTase Glo kit (Promega) for all enzymes. All assays were performed in 1536-well format with substrates and SAM concentrations at KM values. Enzyme concentration and assay timing were optimized for 10-20% SAM conversion. Initial screening of 27,574 compounds was done as single-point assays using the highest compound concentration (40 uM). […] These compounds were replated in 11-point dose response and assayed against NNMT, PNMT, HNMT, GNMT, COMT, GAMT, and a counter-assay. The IC50 and efficacy (maximal response) values were determined for each dose-response curve. These values are also accounted for in the area under the curve (AUC) values.
(§6) PROTOCOL TABLE (as described by Inglese J, Shamu CE and Guy RK. 2007)
(§7) SEQUENCE No. (e.g., 1, 2, 3, etc.); […] (e.g., Cells, Incubation, Reagent, etc.); VALUE; DESCRIPTION.
(§8) 1; Reagent; 2 uL; SMMTase Enzyme (2x) in reaction buffer, columns 1- 48.
(§9) 2; Reagent; 1 uL; SAM (4x) in reaction buffer, columns 1-48.
(§10) 3; Controls; 23 nL; DMSO in column 4; sinefungin in DMSO (0 uM - 40 uM) in 7-point 1:2 dilution series (n = 2) in column 2.
(§11) 4; Compounds; 23 nL; Columns 5-48.
(§12) 5; Reagent; 1 uL; Substrate (4x) in reaction buffer, columns 2-48.
(§13) 6; Time; 20-30 min; Incubation.
(§14) 7; Reagent; 1 uL; MTase-Glo reagent (5X), columns 1-48.
(§15) 8; Time; 30 min; Incubation.
(§16) 9; Reagent; 5 uL; MTase-Glo Detection reagent, columns 1-48.
(§17) 10; Time; 30 min; Incubation, luminescence evolution.
(§18) 11; Detection; Luminescence; ViewLux uHTS Microplate Imager (PerkinElmer).
(§19) NOTES (numbers refer to Sequence numbers above)
(§20) 1, 2, 5. White Medium Binding Greiner 1536-well plates (Cat #789175-F, Greiner Bio-One, Monroe, NC); Reaction buffer: 50 mM Tris, pH 8.0, 3 mM MgCl2, 1 mM EDTA, 50 mM NaCl, 1 mM DTT, and 0.1 mg/mL BSA. Evaporation was prevented by covering assay plates with metal lids containing holes to allow gas diffusion.
(§21) 1. Six SMMTase were profiled: HNMT, GNMT, PNMT, COMT, NNMT, GAMT
(§22) 5. The corresponding substrate was used for each enzyme: HNMT - 5.3 uM Histamine; GNMT - >500 uM Glycine; PNMT - 16.2 uM Norephinephrine; COMT - 13.7 uM Norephinephrine; NNMT - 3.8 uM Nicotinamide; GAMT - 2.5 uM Guanidinoacetate.6, 8, 10. Room temperature
(§23) 6. Final reaction conditions: 10 nM COMT, 5 uM SAM, 15 uM norepinephrine, 50 mM Tris, pH 8.0, 3 mM MgCl2, 1 mM EDTA, 50 mM NaCl, 1 mM DTT, and 0.1 mg/mL BSA; refer to tables 2 and S1 for specific timing.
8. […]

The target of assay [2] is Glycine N-methyltransferase (Homo sapiens) (UniProt Q14749). The following applies: purified enzyme, MTase-Glo SAH luminescence; measured here: GNMT inhibition; at 40 µM; stronger effect = lower value.
Chain of Glycine N-methyltransferase (Homo sapiens) (Q14749 whole entry, looked up): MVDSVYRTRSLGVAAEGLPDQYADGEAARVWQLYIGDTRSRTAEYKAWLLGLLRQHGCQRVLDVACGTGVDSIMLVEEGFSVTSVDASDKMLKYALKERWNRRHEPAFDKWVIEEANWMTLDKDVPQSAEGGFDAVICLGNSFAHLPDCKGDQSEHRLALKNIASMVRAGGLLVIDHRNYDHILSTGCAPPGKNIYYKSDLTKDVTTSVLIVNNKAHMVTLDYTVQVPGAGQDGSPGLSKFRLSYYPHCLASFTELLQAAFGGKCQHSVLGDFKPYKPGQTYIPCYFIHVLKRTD
Source text: as §1, §2, §3, §4, §5, §6, §7, §8, §9, §10, §11, §12, §13, §14, §15, §16, §17, §18, §19, §20, §21, §22, §23
8. […]

The target of assay [3] is Guanidinoacetate N-methyltransferase (Homo sapiens) (UniProt Q14353). To be noted: purified enzyme, MTase-Glo SAH luminescence; measured here: GAMT inhibition; at 40 µM; stronger effect = lower value.
Source text: as §1, §2, §3, §4, §5, §6, §7, §8, §9, §10, §11, §12, §13, §14, §15, §16, §17, §18, §19, §20, §21, §22, §23
8. […]

In assay [4] the target is Histamine N-methyltransferase (Homo sapiens) (UniProt P50135). The following applies: purified enzyme, MTase-Glo SAH luminescence; measured here: HNMT inhibition; at 40 µM; stronger effect = lower value.
Chain of Histamine N-methyltransferase (Homo sapiens) (P50135 whole entry, looked up): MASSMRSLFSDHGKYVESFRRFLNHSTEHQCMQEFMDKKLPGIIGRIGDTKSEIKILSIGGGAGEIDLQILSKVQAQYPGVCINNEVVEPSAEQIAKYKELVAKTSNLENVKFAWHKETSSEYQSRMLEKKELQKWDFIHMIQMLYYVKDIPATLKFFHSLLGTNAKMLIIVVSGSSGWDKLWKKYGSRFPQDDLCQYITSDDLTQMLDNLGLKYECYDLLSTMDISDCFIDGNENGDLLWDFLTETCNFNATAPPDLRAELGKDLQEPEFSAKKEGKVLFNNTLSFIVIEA
Source text: as §1, §2, §3, §4, §5, §6, §7, §8, §9, §10, §11, §12, §13, §14, §15, §16, §17, §18, §19, §20, §21, §22, §23
8. […]

In assay [5] the target is Nicotinamide N-methyltransferase (Homo sapiens) (UniProt P40261). To be noted: purified enzyme, MTase-Glo SAH luminescence; measured here: NNMT inhibition; at 40 µM; stronger effect = lower value.
Chain of Nicotinamide N-methyltransferase (Homo sapiens) (P40261 whole entry, looked up): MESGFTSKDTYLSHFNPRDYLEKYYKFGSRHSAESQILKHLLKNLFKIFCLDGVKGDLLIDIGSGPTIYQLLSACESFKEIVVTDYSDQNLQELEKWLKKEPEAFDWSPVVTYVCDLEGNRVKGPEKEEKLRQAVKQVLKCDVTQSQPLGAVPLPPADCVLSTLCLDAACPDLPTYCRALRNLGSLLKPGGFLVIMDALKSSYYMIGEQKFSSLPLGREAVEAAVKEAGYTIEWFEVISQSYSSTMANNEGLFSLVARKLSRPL
Source text: as §1, §2, §3, §4, §5, §6, §7, §8, §9, §10, §11, §12, §13, §14, §15, §16, §17, §18, §19, §20, §21, §22, §23
8. […]

The target in assay [6] is Phenylethanolamine N-methyltransferase (Homo sapiens) (UniProt P11086). To be noted: purified enzyme, MTase-Glo SAH luminescence; measured here: PNMT inhibition; at 40 µM; stronger effect = lower value.
Chain of Phenylethanolamine N-methyltransferase (Homo sapiens) (P11086 whole entry, looked up): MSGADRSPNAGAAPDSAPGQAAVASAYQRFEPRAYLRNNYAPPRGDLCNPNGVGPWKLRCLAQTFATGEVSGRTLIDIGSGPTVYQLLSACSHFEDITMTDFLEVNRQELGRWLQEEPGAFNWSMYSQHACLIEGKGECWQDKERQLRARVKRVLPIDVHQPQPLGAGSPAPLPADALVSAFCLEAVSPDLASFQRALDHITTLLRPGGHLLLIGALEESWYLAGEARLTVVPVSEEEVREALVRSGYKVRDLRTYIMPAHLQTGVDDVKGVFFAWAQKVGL
Source text: as §1, §2, §3, §4, §5, §6, §7, §8, §9, §10, §11, §12, §13, §14, §15, §16, §17, §18, §19, §20, §21, §22, §23
8. […]
On the % scale 0 is the no-effect control and ±100 the full control effect.

Chain of Catechol O-methyltransferase (Homo sapiens) (P21964 whole entry, looked up): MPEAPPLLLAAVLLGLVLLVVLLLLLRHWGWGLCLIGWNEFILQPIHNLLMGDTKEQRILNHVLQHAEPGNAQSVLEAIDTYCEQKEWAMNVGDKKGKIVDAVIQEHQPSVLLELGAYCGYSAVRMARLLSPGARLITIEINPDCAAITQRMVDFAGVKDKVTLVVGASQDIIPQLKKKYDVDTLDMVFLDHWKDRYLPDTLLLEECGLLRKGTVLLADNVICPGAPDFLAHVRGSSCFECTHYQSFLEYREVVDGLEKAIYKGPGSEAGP

Take `CC(=O)c1cnc2ccc(-c3cc(Cl)c(O)c(Cl)c3)nc2c1NC1CCC(CN(C)C)CC1` (stereo not given): the activity change, negative = inhibition in assay [1] is 2.27% (active); in assay [2] it was -9.49%; in assay [3] it was 1.31%; in assay [4] it was -75.4%; in assay [5], -14.2%; in assay [6] it was 0.349%.

Turning to `COc1ccccc1CN[C@H]1[C@H](O)[C@@H](N2CCN(c3ccccc3OC)CC2)[C@@H]2OC[C@H]1O2`, the activity change, negative = inhibition in assay [1] was 1.34% (inactive); in assay [2], -1.49%; in assay [3] it was -8.26%; in assay [4], 2.36%; in assay [5], -0.669%; in assay [6], 2.62%.

As for `CN(C)CCN(C)[C@H]1[C@@H]2OC[C@@H](O2)[C@@H](NCc2ccc(N(C)C)cc2)[C@@H]1O`, the activity change, negative = inhibition in assay [1] was 2.76% (inactive); in assay [2] it was 0.488%; in assay [3], 1.19%; in assay [4] it was 0.035%; in assay [5] it was -5%; in assay [6], 0.902%.

As for `CN1CCCN(S(=O)(=O)c2cccs2)c2ccccc21`, the activity change, negative = inhibition was -6.9% (inactive) in assay [1]; -11.1% in assay [2]; -3.04% in assay [3]; -16.1% in assay [4]; -12.8% in assay [5]; -18.8% in assay [6].

On to `C[C@]12CCC[C@](C)(C(=O)O)C1[C@@H](O)[C@@H](O)C13CC(CCC12)C(CO)(O[C@@H]1O[C@H](CO)[C@@H](O)[C@H](O)[C@H]1O)C3` (stereo not given in full), for which the activity change, negative = inhibition in assay [1] is -23% (inactive); in assay [2] it was 0%; in assay [3], 1.76%; in assay [4], 7.4%; in assay [5], -7.28%; in assay [6], 3.45%.

On to `Cc1c(NS(=O)(=O)c2cccc3c2C(=O)c2ccccc2C3=O)c(=O)n(-c2ccccc2)n1C`, for which the activity change, negative = inhibition in assay [1] was -6.91% (inactive); in assay [2] it was -20.9%; in assay [3], 3.01%; in assay [4], -5.26%; in assay [5], -8.5%; in assay [6] it was -27%.

In the case of `CCCn1c(=O)c2ccc(C(=O)NC(C)CC)cc2n2c(=O)n(CC(=O)Nc3ccccc3)nc12` (stereo not given), the activity change, negative = inhibition was -0.37% (inactive) in assay [1]; 0.266% in assay [2]; 3.33% in assay [3]; 0.842% in assay [4]; -0.601% in assay [5]; 3.03% in assay [6].

With `Cc1cc(C[C@@H]2COC[C@@H]2NC(=O)c2cccc(-n3nc(C)cc3C)c2)on1`, the activity change, negative = inhibition is -7.5% (inactive) in assay [1]; -5.02% in assay [2]; -7.68% in assay [3]; -5.59% in assay [4]; -12.1% in assay [5]; -25.6% in assay [6].

For `CC1(C)CCC2(C(=O)OC3OC(COC4OC(CO)C(O)C(O)C4O)C(O)C(O)C3O)CCC3(C)C(=CCC4C5(C)CCC(O)C(C)(C(=O)O)C5CCC43C)C2C1O` (stereo not given), the activity change, negative = inhibition in assay [1] was -56.4% (active); in assay [2], 0%; in assay [3], 5.96%; in assay [4], 11.8%; in assay [5], -7.28%; in assay [6], 4.84%.

With `C[C@@H]1CC[C@]2(C(=O)O[C@@H]3O[C@H](CO)[C@@H](O)[C@H](O)[C@H]3O)CC[C@]3(C)C(=CCC4[C@@]5(C)C[C@@H](O)[C@H](O)[C@](C)(C(=O)O)C5CC[C@]43C)[C@@H]2[C@]1(C)O` (stereo not given in full), the activity change, negative = inhibition is 4.37% (inactive) in assay [1]; 6.36% in assay [2]; 4.44% in assay [3]; 15.1% in assay [4]; -9.25% in assay [5]; 7.5% in assay [6].

With `CCN1CCN(C(=O)Cn2nc(C)c3sc(-c4ccccc4)nc3c2=O)CC1`, the activity change, negative = inhibition in assay [1] is -3.83% (inactive); in assay [2] it was -9.13%; in assay [3], -4.75%; in assay [4], -2.34%; in assay [5], -11.6%; in assay [6], -11%.

With `NCCCC(=O)N1CCN(C2CCNCC2)C(=O)C1`, the activity change, negative = inhibition was -0.26% (inactive) in assay [1]; -0.497% in assay [2]; -3.99% in assay [3]; 1.59% in assay [4]; -1.96% in assay [5]; 0.025% in assay [6].

Turning to `CCN(CC)CCCC(C)Nc1ccnc2cc(Cl)ccc12` (stereo not given), the activity change, negative = inhibition in assay [1] is 5.5% (active) and -5.08% (active); in assay [2], -0.101% and -1.02%; in assay [3], 6.48% and -3.06%; in assay [4] it was -64.7% and -54.2%; in assay [5], -4.26% and -11.8%; in assay [6], 6.95% and -8.55%.

As for `O=C(CCc1nnc2n(Cc3ccc(Cl)cc3)c(=O)c3ccccc3n12)N1CCN(c2ccccc2F)CC1`, the activity change, negative = inhibition in assay [1] was -4.23% (inactive); in assay [2], -7.84%; in assay [3], 3.64%; in assay [4], -1.5%; in assay [5], -3.97%; in assay [6] it was -4.97%.

For the compound `CCOc1ccc(NC(=O)N2Cc3c(sc4c3CCCC4)-n3cccc3C2c2ccc(C)cc2)cc1` (stereo not given), the activity change, negative = inhibition was -4.77% (inactive) in assay [1]; -7.14% in assay [2]; -5.05% in assay [3]; -0.466% in assay [4]; -12.8% in assay [5]; -3.68% in assay [6].
